In PubChem BioAssay (Tox21) one finds Potency and outcome data, which are given here for 28 molecules.

Where “and” joins values, the source holds several entries; their conditions need not be identical. Equal entries are not always repeated. Results filed as inconclusive are left out. A structure can be active in one record and inactive in another. Calls of active or inactive are those of the source. Unless noted, calls follow the shape of the dose curve; as a rule, active = well fitted curve in the direction sought with a large enough effect in the repeat runs; inconclusive = weak or mixed curves; inactive = no such curve, though single readings can be large; an effect the other way counts as inactive or inconclusive.

Test [1] in a line: qHTS assay to identify small molecule antagonists of the vitamin D receptor (VDR) signaling pathway - cell viability counter screen (AID 743225). Also: nearly all actives have a fitted effect of over 50% in size. Also: potency is read from the fitted curve at half-maximal effect. The procedure, abridged:
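Cytotoxicity toward the VDR-bla HEK 293T line was scored by ATP-based CellTiter-Glo luminescence, read in the wells already used for the beta-lactamase readout after 16 h compound treatment under 3 nM 1-alpha,25-dihydroxyvitamin D3 stimulation.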
For orientation: In qHTS, concentration-response curves come from the screen itself.

Test [2] in a line: qHTS assay to identify small molecule agonists of the endoplasmic reticulum stress response signaling pathway (AID 1159516; active = well fitted activation curve with a large enough effect in the signal ratio in the repeat runs, not every such curve was filed as active; the % refers to the signal ratio). The procedure, abridged: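 Ratiometric FRET readout (405 nm excitation; 460 and 530 nm emission) of a beta-lactamase gene driven by the ER stress response element, after 2 hr substrate loading. HeLa ESRE-bla cells were seeded overnight and treated with compounds for only 5 hr at 37 C.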

A short description of test [3]: qHTS assay to identify small molecule agonists of the endoplasmic reticulum stress response signaling pathway - cell viability counter screen (AID 1159517; calls by dose curve; also: nearly all actives have a fitted effect of over 50% in size; also: potency is read from the fitted curve at half-maximal effect). The procedure, abridged: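 Cytotoxicity of test compounds toward ESRE-bla HeLa cells was assessed after 5 hr exposure. The luminescent CellTiter-Glo signal was measured 30 min after reagent addition.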
A short description of test [4]: qHTS assay to identify small molecule antagonists of the retinoid-related orphan receptor gamma (ROR-gamma) signaling pathway - cell viability counter screen (AID 1159520). Also: nearly all actives have a fitted effect of over 50% in size. Also: potency is read from the fitted curve at half-maximal effect. In outline: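 Tet-on ROR gamma CHO cells (1,000/well) were plated 4 hr, given compounds in DMSO for 2 hr at 37 C, then induced with 1 uM final doxycycline for 16 hr. Viability was read as ATP by CellTiter-Glo luminescence after 30 min.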

The target of test [5] is Nuclear receptor ROR-gamma (Homo sapiens) (UniProt P51449). The test can be described thus: qHTS assay to identify small molecule antagonists of the retinoid-related orphan receptor gamma (ROR-gamma) signaling pathway (AID 1159521; also: nearly all actives have a fitted effect of over 50% in size; also: potency is read from the fitted curve at half-maximal effect). In outline: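 Readout: ONE-Glo luciferase luminescence, 30 min at room temperature. System: Tet-on RORγ CHO, RORE-LUC. Sequence: compound 2 h, doxycycline 1 uM final, 16 h at 37 C.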

Test [6] in a line: qHTS assay to identify small molecule agonists of the AP-1 signaling pathway - cell viability counter screen (AID 1159525; calls by dose curve; also: nearly all actives have a fitted effect of over 55% in size; also: potency is read from the fitted curve at half-maximal effect). In outline:
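Each titration point was normalised to DMSO and tetra n-octyl ammonium bromide controls. The read was Cell Titer Glo luminescence after 30 min at RT, following 5 h compound exposure of ME-180 AP-1-bla cells at 37 °C.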

Test [7] can be described thus: qHTS assay to identify small molecule agonists of the AP-1 signaling pathway (AID 1159526; calls by dose curve).
The target of test [8] is Retinoic acid receptor RXR-alpha (Homo sapiens) (UniProt P19793). The test can be described thus: qHTS assay to identify small molecule agonists of the RXR signaling pathway (AID 1159527; calls by dose curve; also: nearly all actives have a fitted effect of over 35% in size). In outline: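 Reporter activation is measured as beta-lactamase activity via FRET substrate cleavage (emission 460/530 nm) in HEK 293T cells expressing an RXR-alpha-driven bla construct, following 16 hr compound exposure at 37 C.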
Retinoic acid receptor RXR-alpha (Homo sapiens), sequence (P19793 whole entry, looked up): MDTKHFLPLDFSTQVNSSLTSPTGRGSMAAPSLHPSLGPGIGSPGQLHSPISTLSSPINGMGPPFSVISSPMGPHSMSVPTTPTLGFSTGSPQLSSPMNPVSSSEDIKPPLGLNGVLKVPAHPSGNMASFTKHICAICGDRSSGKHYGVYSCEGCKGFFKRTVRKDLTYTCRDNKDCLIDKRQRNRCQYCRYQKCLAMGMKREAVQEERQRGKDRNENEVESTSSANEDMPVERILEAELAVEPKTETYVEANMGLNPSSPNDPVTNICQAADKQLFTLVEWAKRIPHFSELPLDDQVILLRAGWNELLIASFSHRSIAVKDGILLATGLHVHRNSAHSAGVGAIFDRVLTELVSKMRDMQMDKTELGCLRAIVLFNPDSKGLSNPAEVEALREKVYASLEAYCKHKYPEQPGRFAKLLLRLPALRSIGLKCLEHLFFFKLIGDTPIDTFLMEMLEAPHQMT

The nature of test [9]: qHTS assay to identify small molecule agonists of the RXR signaling pathway - cell viability counter screen (AID 1159529). Also: nearly all actives have a fitted effect of over 50% in size. Also: potency is read from the fitted curve at half-maximal effect. The procedure, abridged: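 Tox21 10K compounds were tested for cytotoxicity against GeneBLAzer RXR-alpha HEK 293T cells grown in 2% charcoal-stripped FBS. Exposure lasted 16 hr at 37 C, 5% CO2; viability read by CellTiter-Glo luminescence.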
Test [10] in a line: qHTS assay to identify small molecule agonists of the NFkB signaling pathway - cell viability counter screen (AID 1159515; calls by dose curve; also: nearly all actives have a fitted effect of over 55% in size; also: potency is read from the fitted curve at half-maximal effect). The procedure, abridged:
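Read by CellTiter-Glo luminescence (30 min, room temperature) in the wells also used for the beta-lactamase FRET read. ME-180 NFkB-bla cells at 2,000 per well were plated overnight, then exposed to compound for 5 hr at 37 C.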

Turning to `Cc1cc(C)c(C2=C(OC(=O)CC(C)(C)C)C3(CCCC3)OC2=O)c(C)c1`, the Potency entry in test [1], in test [2], in [3], in [4], in [5] and in [6] was “inactive” each time. The Potency entry in [7] and in test [9] was “inactive” throughout. In addition, the result in [8] was inactive.

Regarding `CC(C)N1C(=O)N(c2ccccc2)CSC1=NC(C)(C)C`, the Potency entry in test [2] and in test [3] was “inactive” throughout. Besides, in test [5], the Potency was 43.3 µM (active).

For the molecule `N#CNC#N`, the Potency entry in test [2], in [3], in test [4], in [5], in test [6] and in test [7] was “inactive” in each case. Moreover, the Potency entry in [9] was “inactive”. Moreover, the molecule was called inactive in [8].

Consider `CC(=O)[O-].[Tl+]`, for which the Potency result in [1], in test [2], in test [3], in test [4] and in test [7] was “inactive” each time.

On to `ClCc1ccc(Cl)cc1Cl`, for which the Potency entry in test [1], in test [10], in [7] and in test [9] was “inactive” throughout. In [8], the molecule was called inactive.

As for `O=c1[nH]c2ccccc2n1CCCN1CCC(n2c(=O)[nH]c3cc(Cl)ccc32)CC1`, the Potency entry in test [1], in test [2], in [3], in test [4] and in test [6] was “inactive” each time. For the same molecule, in test [9], the Potency is 16.9 µM (active).

Consider `CC(C)CC(C)N` (configuration not stated), for which the Potency result in test [1], in test [2], in [4], in test [5], in [6] and in test [7] was “inactive” each time. The Potency result in [9] was “inactive”. Moreover, the molecule was called inactive in test [8].

Regarding `O=[N+]([O-])O.O=[N+]([O-])O.[Cd]`, the Potency in test [1] was 19.5 µM (active); in test [9] it was 43.6 µM (active). In [10], the Potency result was “inactive”.

In the case of `BrCBr`, the Potency entry in [1], in test [2], in [3], in [4], in test [6] and in [7] was “inactive” each time. Further, the Potency result in [9] is “inactive”. The outcome in test [8] was inactive.

Regarding `N#CCCSCCC#N`, the Potency result in test [1], in [2], in [3], in [4], in [7] and in test [9] was “inactive” each time. In addition, the call in [8] was inactive.

As for `CN(C)C(=S)[S-].CN(C)C(=S)[S-].[Cu+2]`, the Potency in test [1] is 4.74 µM (active); in test [10] it was 4.74 µM (active); in test [6], 6.7 µM (active); in [9], 0.844 µM (active).

Consider `CC(C)CCCCCCCOP(=O)(Oc1ccccc1)Oc1ccccc1`, for which the Potency result in [1], in [2], in test [3] and in test [4] was “inactive” each time.

For the molecule `Nc1ccccc1C(=O)Oc1ccc2ccccc2c1`, the Potency entry in test [1], in test [2] and in test [5] was “inactive” in each case. In test [3], the Potency was 43.6 µM (active).

In the case of `CC(C)CCCCCOC(=O)c1ccccc1C(=O)OCCCCCC(C)C`, the Potency entry in test [1], in test [2], in test [3], in [4], in [5] and in test [6] was “inactive” throughout. Besides, the Potency result in test [7] and in [9] was “inactive” in each case.

For the molecule `CC(C)(C)c1ccc(CSc2cnn(C(C)(C)C)c(=O)c2Cl)cc1`, the Potency entry in [2], in test [3] and in [7] was “inactive” each time. The Potency in test [5] is 0.154 µM (active).

In the case of `CCC(C)(C)C(=O)OC1=C(c2ccc(Cl)cc2Cl)C(=O)OC12CCCCC2`, the Potency result in [1], in [10], in test [5], in test [6] and in test [9] was “inactive” throughout. The result in test [8] was inactive.

Turning to `ClC(Cl)=C(Cl)Cl`, the Potency entry in test [1], in [2], in [3], in test [4], in test [5] and in [7] was “inactive” each time. For the same molecule, the Potency entry in test [9] is “inactive”. Further, the outcome in [8] was inactive.

For the molecule `FC(Cl)(Cl)Cl`, the Potency result in test [1], in test [2], in [3], in test [4], in [5] and in test [6] was “inactive” throughout. In addition, the Potency entry in [7] and in test [9] was “inactive” each time. Besides, the call in test [8] was inactive.

`N#C/C=C/C#N`: the Potency entry in [1], in test [3], in test [4], in test [5], in [6] and in test [7] was “inactive” each time. Moreover, in test [9], the Potency entry was “inactive”. The molecule was called inactive in test [8].

Regarding `COc1ccc(N)cc1N`, the Potency entry in [1] and in [2] was “inactive” throughout. Also, the Potency was 7.08 µM (active) and 14.7 µM (active) in [5]; 50.5 µM (active) and inactive in [6]. Further, the call in test [8] was inactive.

Regarding `O=C(O)COc1nc(Cl)c(Cl)cc1Cl`, the Potency entry in [2], in [4], in [6] and in [7] was “inactive” throughout.

`CCOC(=O)C1(c2ccccc2)CCN(CCC(C#N)(c2ccccc2)c2ccccc2)CC1`: the Potency entry in test [1], in test [3], in test [4], in [6], in test [7] and in test [9] was “inactive” throughout. The Potency in [5] is 18.8 µM (active).

Regarding `CC(=O)O[C@H]1CC[C@@]2(C)C(=CC[C@@H]3[C@@H]2CC[C@]2(C)C(=O)CC[C@@H]32)C1`, the Potency result in test [1], in test [2] and in test [4] was “inactive” each time. The Potency in [5] is 48.6 µM (active).

As for `O=[N+]([O-])c1ccc(Oc2ccc(C(F)(F)F)cc2[N+](=O)[O-])cc1`, the Potency entry in [1], in [2], in test [5], in test [6], in test [7] and in test [9] was “inactive” in each case.

In the case of `C[C@]12CC[C@H]3[C@@H](CCC4=CC(=O)CC[C@@]43C)[C@@H]1CC[C@@H]2O`, the Potency entry in test [1], in test [2], in test [4], in test [6] and in [9] was “inactive” in each case.

On to `CCCCCCCCCCCCCCCC[N+](C)(C)C`, for which the Potency in test [1] was 21.1 µM (active) and 21.9 µM (active) and 23.9 µM (active); in test [3], 23.7 µM (active) and 43.6 µM (active); in [4] it was 29.5 µM (active) and 61.1 µM (active) and 29.8 µM (active); in [5] it was 7.42 µM (active) and 12.2 µM (active) and 5.96 µM (active); in [6], 49 µM (active) and 26.8 µM (active); in test [9], 10.6 µM (active) and 24.5 µM (active) and 12 µM (active).

With `O=C(O)C1C2CCC(O2)C1C(=O)O` (configuration not stated), the Potency entry in test [1], in [2], in test [6], in test [7] and in test [9] was “inactive” in each case. Moreover, the Potency is 44.5 µM (active) in test [4]; 13.9 µM (active) and 12.5 µM (active) in test [5]. Besides, the outcome in [8] was inactive.

For `FC(F)(F)c1cccc(C2=CCN(CCc3ccc4ccccc4c3)CC2)c1`, the Potency result in [1], in test [2], in test [4] and in test [5] was “inactive” each time. In test [8], the molecule was classed as inactive.
